Results reported in PubChem BioAssay (NCATS).
Several values for one entry are separate records, joined by “and”; a condition that tells them apart may be missing. Identical values can stand only once. Records with an inconclusive call do not appear. A structure can be active in one record and inactive in another. Activity calls are given as the source filed them. Unless noted, the call rests on the fitted dose curve; in most records, active means well fitted curve in the direction sought with a large enough effect; inconclusive means small, poorly fitted or top-dose-only effect, or another doubt; inactive means no such curve, though single readings can be large; an effect the other way counts as inactive or inconclusive.

What was measured:
[1] = target: Flap endonuclease 1 (Homo sapiens) (UniProt P39748); assay: qHTS Validation Assay for the Inhibitors of Human Flap endonuclease 1 (FEN1) (AID 488816); further: on the % scale 0 is the no-effect control and ±100 the full control effect
Chain of Flap endonuclease 1 (Homo sapiens) (P39748 whole entry, looked up): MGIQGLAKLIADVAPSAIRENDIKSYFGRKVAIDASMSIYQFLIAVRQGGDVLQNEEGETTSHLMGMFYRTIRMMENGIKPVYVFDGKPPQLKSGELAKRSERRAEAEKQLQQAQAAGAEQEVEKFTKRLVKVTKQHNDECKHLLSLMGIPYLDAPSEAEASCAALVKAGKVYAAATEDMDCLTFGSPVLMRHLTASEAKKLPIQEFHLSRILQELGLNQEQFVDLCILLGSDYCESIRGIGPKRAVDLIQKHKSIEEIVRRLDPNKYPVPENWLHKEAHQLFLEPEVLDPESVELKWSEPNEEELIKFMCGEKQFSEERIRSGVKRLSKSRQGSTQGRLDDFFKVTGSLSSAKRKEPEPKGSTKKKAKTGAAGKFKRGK
Method in brief: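 qHTS format: compounds and 10 nM FEN1 incubated 15 min at room temperature before adding 50 nM substrate. Cleavage followed by reads at 0 and 15 min; normalized data fitted to a four-parameter Hill curve.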

[2] = target: M-phase phosphoprotein 8 (Homo sapiens) (UniProt Q99549); assay: qHTS Validation Assay for Inhibitors for MPP8 Chromodomain Interactions with Methylated Histone Tails (AID 488949); further: nearly all actives have a fitted effect of over 55% in size; further: potency means the concentration at half of the fitted maximal effect
Chain of M-phase phosphoprotein 8 (Homo sapiens) (Q99549 whole entry, looked up): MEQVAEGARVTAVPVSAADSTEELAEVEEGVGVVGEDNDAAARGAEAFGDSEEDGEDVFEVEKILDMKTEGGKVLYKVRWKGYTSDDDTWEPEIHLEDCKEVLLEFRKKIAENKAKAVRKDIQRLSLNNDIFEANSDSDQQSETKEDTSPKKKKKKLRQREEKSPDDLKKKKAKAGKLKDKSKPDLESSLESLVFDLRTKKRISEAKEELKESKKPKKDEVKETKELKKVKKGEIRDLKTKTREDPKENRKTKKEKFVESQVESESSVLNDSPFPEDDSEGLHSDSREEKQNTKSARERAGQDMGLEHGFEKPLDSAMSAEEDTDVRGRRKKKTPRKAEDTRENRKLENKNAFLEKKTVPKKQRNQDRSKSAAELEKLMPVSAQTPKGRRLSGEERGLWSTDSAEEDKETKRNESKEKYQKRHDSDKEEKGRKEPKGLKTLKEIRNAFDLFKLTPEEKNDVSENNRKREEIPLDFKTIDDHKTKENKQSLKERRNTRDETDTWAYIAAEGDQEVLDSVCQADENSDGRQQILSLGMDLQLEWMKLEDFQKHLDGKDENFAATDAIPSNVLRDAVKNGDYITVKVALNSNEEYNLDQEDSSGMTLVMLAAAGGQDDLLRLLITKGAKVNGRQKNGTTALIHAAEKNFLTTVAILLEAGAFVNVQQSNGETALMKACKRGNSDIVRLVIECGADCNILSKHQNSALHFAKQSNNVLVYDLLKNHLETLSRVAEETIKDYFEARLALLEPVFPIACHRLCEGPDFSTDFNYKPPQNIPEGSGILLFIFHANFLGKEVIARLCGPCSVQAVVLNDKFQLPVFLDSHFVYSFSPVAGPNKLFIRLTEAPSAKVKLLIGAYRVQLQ
Method in brief: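 AlphaScreen read-out: streptavidin donor and nickel chelate acceptor beads (final 10 ug/mL), 30 min in the dark at RT. Complex of 50 nM MPP8 and 50 nM b-H3(1-18)K9me3 peptide had been exposed to compounds for 30 min beforehand.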

[3] = target: Chromobox protein homolog 1 (Homo sapiens) (UniProt P83916); assay: qHTS Validation Assay for Inhibitors of HP1-beta Chromodomain Interactions with Methylated Histone Tails (AID 488953); further: nearly all actives have a fitted effect of over 50% in size; further: potency means the concentration at half of the fitted maximal effect
Chain of Chromobox protein homolog 1 (Homo sapiens) (P83916 whole entry, looked up): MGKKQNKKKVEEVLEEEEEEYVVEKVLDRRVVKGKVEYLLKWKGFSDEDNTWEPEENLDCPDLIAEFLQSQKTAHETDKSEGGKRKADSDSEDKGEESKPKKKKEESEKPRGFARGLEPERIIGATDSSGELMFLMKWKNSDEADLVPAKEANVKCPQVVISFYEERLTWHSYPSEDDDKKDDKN
Method in brief: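 Disruption of preformed HP1-beta:H3K9me3 peptide complexes (both 50 nM, PBS pH 7.4 with 0.01% Tween-20) is measured by AlphaScreen after 30 min compound exposure at room temperature, using streptavidin donor and nickel chelate acceptor beads at 10 ug/mL final.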

[4] = target: Methanococcus maripaludis chaperonin (MmCpn) (UniProt Q6LX38); assay: High-Throughput Screening for Modulators of Cytosolic Chaperonin Activity: MmCpn Primary Screen (AID 488978);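 further: 50 nM MmCpn enzyme hydrolysing 30 µM ATP at 37 °C; 0% is about no effect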
Chain of Methanococcus maripaludis chaperonin (MmCpn) (Q6LX38 1-543): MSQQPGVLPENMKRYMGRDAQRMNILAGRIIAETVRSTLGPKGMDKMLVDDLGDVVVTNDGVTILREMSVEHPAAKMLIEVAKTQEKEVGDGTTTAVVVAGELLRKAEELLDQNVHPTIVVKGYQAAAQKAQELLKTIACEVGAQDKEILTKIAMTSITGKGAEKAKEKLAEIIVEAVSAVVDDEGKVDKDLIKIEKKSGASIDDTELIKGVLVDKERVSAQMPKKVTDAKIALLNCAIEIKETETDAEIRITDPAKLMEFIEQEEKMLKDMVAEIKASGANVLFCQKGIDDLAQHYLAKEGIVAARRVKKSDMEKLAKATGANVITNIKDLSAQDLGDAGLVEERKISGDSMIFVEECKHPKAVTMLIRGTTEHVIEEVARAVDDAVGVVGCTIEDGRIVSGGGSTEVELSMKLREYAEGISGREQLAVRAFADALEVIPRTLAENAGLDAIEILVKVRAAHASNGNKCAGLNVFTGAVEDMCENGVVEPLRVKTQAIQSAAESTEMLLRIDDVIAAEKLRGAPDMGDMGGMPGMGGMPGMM
Method in brief: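 ADP formation read by HTRF Transcreener, 665/590 nm emission after 320 nm excitation. Enzyme: archaeal chaperonin at 50 nM final; substrate ATP 30 uM final; 10 min, 37C, after 5 min compound preincubation at RT.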

[5] = target: Transient receptor potential cation channel subfamily V member 1 (Homo sapiens) (UniProt Q8NER1); assay: HTS Assay for Compounds that Act as Enhancers of the Vanilloid Receptor 1 (AID 488979); further: 0% is about no effect
Chain of Transient receptor potential cation channel subfamily V member 1 (Homo sapiens) (Q8NER1 whole entry, looked up): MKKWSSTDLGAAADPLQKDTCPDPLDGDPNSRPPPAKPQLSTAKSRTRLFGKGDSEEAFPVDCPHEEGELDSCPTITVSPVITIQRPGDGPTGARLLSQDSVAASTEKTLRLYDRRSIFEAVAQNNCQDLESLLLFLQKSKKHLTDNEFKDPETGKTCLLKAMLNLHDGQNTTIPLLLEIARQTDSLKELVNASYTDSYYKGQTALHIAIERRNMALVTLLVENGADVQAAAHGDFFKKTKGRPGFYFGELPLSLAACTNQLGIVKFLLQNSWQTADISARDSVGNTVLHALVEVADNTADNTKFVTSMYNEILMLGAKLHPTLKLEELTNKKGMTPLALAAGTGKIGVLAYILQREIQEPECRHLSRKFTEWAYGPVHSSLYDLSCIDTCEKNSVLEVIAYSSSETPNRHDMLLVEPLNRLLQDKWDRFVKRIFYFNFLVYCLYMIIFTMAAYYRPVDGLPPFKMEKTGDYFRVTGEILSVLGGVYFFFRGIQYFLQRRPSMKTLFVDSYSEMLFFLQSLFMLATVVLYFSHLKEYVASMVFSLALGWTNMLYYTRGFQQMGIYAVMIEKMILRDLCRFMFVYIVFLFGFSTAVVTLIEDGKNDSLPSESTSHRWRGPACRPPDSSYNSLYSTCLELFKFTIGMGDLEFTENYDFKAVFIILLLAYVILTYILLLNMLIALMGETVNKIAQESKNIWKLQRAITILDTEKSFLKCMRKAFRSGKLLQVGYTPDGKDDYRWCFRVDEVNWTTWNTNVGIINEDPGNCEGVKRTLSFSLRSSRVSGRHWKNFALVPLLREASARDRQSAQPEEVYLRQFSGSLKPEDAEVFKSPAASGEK
Method in brief: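 Calcium influx kinetics via Fluo-8 (480/520 nm) in TRPV1-expressing cells, 2000/well cultured overnight at 35.5C. Compound-alone read 3 min (agonist phase), followed by EC20 capsaicin challenge for 2 min (enhancer phase).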

[6] = target: Thyrotropin receptor (Homo sapiens) (UniProt P16473); assay: qHTS Assay for Antagonists of the Thyroid Stimulating Hormone Receptor (AID 488980); further: series mostly up to about 58 µM; 0% is about no effect
Chain of Thyrotropin receptor (Homo sapiens) (P16473 whole entry, looked up): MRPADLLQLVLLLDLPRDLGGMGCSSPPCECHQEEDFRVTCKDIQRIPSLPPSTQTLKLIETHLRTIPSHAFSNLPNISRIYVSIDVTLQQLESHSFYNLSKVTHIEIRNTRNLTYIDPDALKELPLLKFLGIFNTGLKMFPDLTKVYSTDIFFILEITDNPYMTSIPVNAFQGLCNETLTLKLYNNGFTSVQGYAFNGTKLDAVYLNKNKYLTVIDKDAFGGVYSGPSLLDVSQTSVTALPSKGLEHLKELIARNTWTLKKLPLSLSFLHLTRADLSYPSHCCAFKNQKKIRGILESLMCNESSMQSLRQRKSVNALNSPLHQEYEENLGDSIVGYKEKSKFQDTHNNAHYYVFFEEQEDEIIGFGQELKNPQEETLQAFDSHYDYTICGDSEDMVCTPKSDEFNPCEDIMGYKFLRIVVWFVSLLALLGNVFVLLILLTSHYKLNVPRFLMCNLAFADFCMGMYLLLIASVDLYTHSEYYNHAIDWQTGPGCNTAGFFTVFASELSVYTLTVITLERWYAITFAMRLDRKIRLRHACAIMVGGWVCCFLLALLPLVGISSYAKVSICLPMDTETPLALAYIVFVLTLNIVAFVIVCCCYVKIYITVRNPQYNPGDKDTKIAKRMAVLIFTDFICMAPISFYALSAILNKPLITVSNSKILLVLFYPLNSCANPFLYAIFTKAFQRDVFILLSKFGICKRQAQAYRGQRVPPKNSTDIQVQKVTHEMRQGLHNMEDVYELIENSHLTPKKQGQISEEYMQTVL
Method in brief: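 TSHR-HEK293 cells; 70 uM RO 20-1724 PDE inhibitor; compound + EC80 TSH (4 nM final); anti-cAMP cryptate antibody/cAMP-d2 in lysis buffer, 30 min RT; HTRF 665/620 nm read.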

[7] = target: D(1A) dopamine receptor (Homo sapiens) (UniProt P21728); assay: HTS Assay for Allosteric Agonists of the Human D1 Dopamine Receptor: Primary Screen for Agonists (AID 488981); further: 0% is about no effect
Chain of D(1A) dopamine receptor (Homo sapiens) (P21728 whole entry, looked up): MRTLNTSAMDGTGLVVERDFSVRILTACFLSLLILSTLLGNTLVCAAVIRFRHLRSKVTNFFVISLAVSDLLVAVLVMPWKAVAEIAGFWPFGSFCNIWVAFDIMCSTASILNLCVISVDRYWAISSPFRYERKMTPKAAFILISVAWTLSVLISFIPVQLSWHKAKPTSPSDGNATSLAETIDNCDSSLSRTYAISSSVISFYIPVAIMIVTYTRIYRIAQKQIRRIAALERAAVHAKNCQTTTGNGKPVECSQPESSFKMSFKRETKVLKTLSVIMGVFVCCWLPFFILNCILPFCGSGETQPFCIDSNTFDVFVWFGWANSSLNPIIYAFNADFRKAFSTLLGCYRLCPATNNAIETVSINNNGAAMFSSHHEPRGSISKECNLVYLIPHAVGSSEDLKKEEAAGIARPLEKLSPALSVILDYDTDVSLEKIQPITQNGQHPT
Method in brief: (§1)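 Calcium flux in an inducible, force-coupled HEK293 Trex D1 line (overnight at 30 C): agonist mode is the 180 s kinetic read after compound; potentiator mode is the following 180 s read after dopamine at EC20.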

[8] = target: D(1A) dopamine receptor (Homo sapiens) (UniProt P21728); assay: HTS Assay for Allosteric Agonists of the Human D1 Dopamine Receptor: Primary Screen for Potentiators (AID 488982); further: 0% is about no effect
Method in brief: as §1

[9] = target: D(1A) dopamine receptor (Homo sapiens) (UniProt P21728); assay: HTS Assay for Allosteric Agonists of the Human D1 Dopamine Receptor: Primary Screen for Antagonists (AID 488983);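 further: calcium flux response to an EC80 dopamine challenge measured with no-wash dye; on the % scale 0 is the no-effect control and ±100 the full control effect; nearly all actives have a fitted effect of over 65% in size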
Method in brief: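 Kinetic fluorescence at 1 cycle/sec tracked intracellular calcium in force-coupled, tetracycline-inducible HEK293 T-REx D1 cells. Loss of response to an EC80 dopamine dose, given 180 s after compound, marked antagonists.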

[10] = target: ATPase family AAA domain-containing protein 5 (Homo sapiens) (UniProt Q96QE3); assay: Validation screen for small molecules that inhibit ELG1-dependent DNA repair in human embryonic kidney (HEK293T) cells expressing luciferase-tagged ELG1 (AID 493107);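 further: cells co-treated with the DNA-damaging agent 5-fluorouridine alongside compound; series mostly up to about 46 µM; on the % scale 0 is the no-effect control and ±100 the full control effect; inhibitors lower the ELG1-luciferase luminescence signal; nearly all actives have a fitted effect of over 70% in size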
Method in brief: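 Cells are dispensed in 1536-well format, then 5-fluorouridine and compound are pinned in. After a 16 hr incubation at 37 °C and 5% CO2, ONE-Glo is added and luciferase measured on a CCD imager.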

[11] = target: Thyrotropin-releasing hormone receptor (Homo sapiens) (UniProt P34981); assay: qHTS for Small Molecule Agonists and Allosteric Enhancers of Human TRH Receptor: Validation Screen for Agonists (AID 493127;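 active means calcium activation more than 3 SD above the typical response in the agonist read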;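 further: intracellular calcium rise by fluo-8 fluorescence before TRH EC20 addition; 0% is about no effect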); conditions: TRH receptor agonist cell assay; at 2 µM; stronger effect = higher value
Chain of Thyrotropin-releasing hormone receptor (Homo sapiens) (P34981 whole entry, looked up): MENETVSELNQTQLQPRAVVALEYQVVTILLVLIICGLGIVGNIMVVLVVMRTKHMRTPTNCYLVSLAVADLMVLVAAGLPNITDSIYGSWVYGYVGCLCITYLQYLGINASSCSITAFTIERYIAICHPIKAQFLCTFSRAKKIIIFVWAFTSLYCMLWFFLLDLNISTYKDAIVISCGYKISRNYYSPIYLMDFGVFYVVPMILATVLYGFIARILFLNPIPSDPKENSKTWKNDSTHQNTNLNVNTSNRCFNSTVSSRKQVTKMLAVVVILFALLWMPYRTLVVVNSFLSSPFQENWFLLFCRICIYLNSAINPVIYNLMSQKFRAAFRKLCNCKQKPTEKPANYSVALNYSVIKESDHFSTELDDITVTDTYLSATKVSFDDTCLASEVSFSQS
Method in brief: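 Compounds are added by online pintool to dye-loaded TRHR cells while fluorescence is recorded every second. A rise in calcium signal during the agonist read marks activation; a later 10 nM TRH addition (EC20) serves the separate enhancer mode.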

[12] = Nrf2 qHTS screen for inhibitors: Validation (AID 493153; active means well fitted inhibition curve with a large enough effect in the main read-out, with a control signal flat, not every such curve was filed as active); conditions: Potency: luciferase luminescence; viability change: measured here: cytotoxicity max response
Method in brief: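 A549 ARE_Fluc, 5% FBS OPTI-MEM; cpd titration, 18-24 h, 37°C/5% CO2. Read 1: CellTiter-Fluor (Ex 405/Em 525), cytotox. Read 2: luciferase lum, Nrf2 activity.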

[13] = qHTS for Inhibitors of Cell Surface uPA Generation: Validation Assay (AID 493164);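 further: RAW 264.7 macrophage cells exposed to compound for 18 h; 0% is about no effect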
Method in brief: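 ATP-Lite luminescence read-out: ATP remains high when uPA activity-dependent LF translocation into the cytoplasm is blocked. RAW 264.7 cells, 18 h compound exposure at 37 C; 7-point titration, 2.45 nM to 38.3 uM final.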

[14] = target: Galactokinase (Homo sapiens) (UniProt P51570); assay: qHTS Validation Assay for Inhibitors of Human Galactokinase (GALK) (AID 493189); further: 0% is about no effect
Chain of Galactokinase (Homo sapiens) (P51570 whole entry, looked up): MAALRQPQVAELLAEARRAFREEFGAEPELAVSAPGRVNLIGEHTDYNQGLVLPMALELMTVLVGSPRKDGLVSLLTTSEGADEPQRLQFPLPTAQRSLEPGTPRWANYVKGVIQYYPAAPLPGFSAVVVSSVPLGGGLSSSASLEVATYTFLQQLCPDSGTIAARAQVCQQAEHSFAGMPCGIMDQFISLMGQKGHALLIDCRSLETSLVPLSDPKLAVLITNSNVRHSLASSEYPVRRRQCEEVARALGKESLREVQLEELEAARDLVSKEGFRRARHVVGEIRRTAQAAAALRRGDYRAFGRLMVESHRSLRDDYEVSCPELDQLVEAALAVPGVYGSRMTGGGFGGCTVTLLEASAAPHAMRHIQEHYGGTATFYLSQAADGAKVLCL
Method in brief: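 Luminescence from leftover ATP (Kinase-Glo Plus, 10 min) served as read-out after a 1 h room-temperature reaction of 5 nM GALK, 100 uM galactose and 35 uM ATP at pH8.0.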

[15] = Validation screen for small molecules that induce DNA re-replication in SW480 colon adenocarcinoma cells (AID 504364); further: 0% is about no effect
Method in brief: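 Image-based qHTS: compounds were incubated with SW480 cells for 48 hr, nuclei stained with Hoechst, and per-nucleus fluorescence intensity scanned to flag cells with excess DNA content.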

[16] = target: Peptidyl-prolyl cis-trans isomerase NIMA-interacting 1 (Homo sapiens) (UniProt Q13526); assay: qHTS Validation Assay to Find Inhibitors of Pin1 (AID 504536; active means well fitted inhibition curve with a large enough effect in the polarisation, with a control signal flat, not every such curve was filed as active; the % refers to the polarisation;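 further: 0% = full Pin1 enzyme wells and -100% = no-enzyme wells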)
Chain of Peptidyl-prolyl cis-trans isomerase NIMA-interacting 1 (Homo sapiens) (Q13526 whole entry, looked up): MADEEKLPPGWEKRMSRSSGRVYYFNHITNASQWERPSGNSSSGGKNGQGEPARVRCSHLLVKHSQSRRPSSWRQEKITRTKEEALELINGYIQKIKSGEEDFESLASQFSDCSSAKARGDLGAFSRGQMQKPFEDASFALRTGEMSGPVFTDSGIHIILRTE
Method in brief: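 Fluorescence polarization competition: compounds (titration) displace HiFluor-488-labeled Pin1-1b peptide from Pin1 (0.3 uM final) in pH 7.5 HEPES buffer with DTT, 10 min at room temperature; %Activity normalized to no-enzyme wells, curves fitted.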

[17] = target: Phosphoglycerate kinase, glycosomal (Trypanosoma brucei brucei) (UniProt P07378); assay: qHTS Validation Assay to Find Inhibitors of Phosphoglycerate Kinase (AID 504547);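 further: control wells lack PGK and mark full inhibition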
Method in brief: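 Luminescence end-point (Kinase-Glo Plus, 10 min) after a 60 min room-temperature coupled reaction. GAPDH at 100nM final supplies 1,3-BPG to PGK. Buffer: 100mM TEA pH 7.6, 5mM MgCl2, 0.01% Tween-20. Wells lacking PGK served as controls.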

[18] = target: ATP-dependent 6-phosphofructokinase (Trypanosoma brucei brucei) (UniProt O15648); assay: qHTS Assay to Find Inhibitors of T. brucei phosphofructokinase: hit validation (AID 492961);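 further: luminescence reports ADP formed as PFK phosphorylates fructose-6-phosphate with ATP; series mostly up to about 51 µM; on the % scale 0 is the no-effect control and ±100 the full control effect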
Method in brief: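 Measures ADP output of PFK (1.25 nM) at 0.1 mM ATP, 0.5 mM F6P, pH 8.0 TEA buffer with 5 mM MgCl2. No-enzyme wells define full inhibition; uninhibited enzyme wells define zero.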

[19] = Validation screen for small molecules that induce genotoxicity in human embryonic kidney (HEK293T) cells expressing luciferase-tagged ELG1 (AID 493106); further: 0% is about no effect
Method in brief: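 Cells were dispensed at 2,000 per well, then 23 nL compound or DMSO was pinned in. After 16 hr at 37 °C and 5% CO2, ONE-Glo reagent was added. Luciferase activity was measured following 30 min at room temperature.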

Clc1ccc(N2CC3CCC(C2)N3)nn1
4.91%: viability change [12]
inactive: Potency [1] | Potency [2] | Potency [3] | outcome [4] | outcome [5] | outcome [6] | Potency [7] | Potency [8] | Potency [9] | Potency [10] | activation [11] 1.19% | Potency [12] | outcome [13] | outcome [14] | Potency [15] | Potency [16] | Potency [17]

CCOC(=O)c1ncn2c1[C@@H]1CCCN1C(=O)c1cc(OC)ccc1-2
inactive: Potency [1] | Potency [2] | Potency [3] | outcome [4] | outcome [5] | outcome [6] | Potency [7] | Potency [9] | Potency [10] | activation [11] -0.25% | Potency [12] | outcome [14] | Potency [15] | Potency [16] | Potency [17]
-9.51%: viability change [12]

C[N+]1(C)C2CCC1CC(OC(=O)c1c[nH]c3ccccc13)C2 (stereo not given)
inactive: Potency [1] | Potency [3] | outcome [4] | outcome [5] | Potency [7] | Potency [8] | Potency [9] | Potency [18] | Potency [19] | Potency [10] | activation [11] 0.188% | Potency [12] | outcome [13] | outcome [14] | Potency [16] | Potency [17]
2.15%: viability change [12]
inactive and 8.44 µM (active): Potency [2]

NC(Cc1ccc(N(CCCl)CCCl)cc1)C(=O)O (stereo not given)
inactive: Potency [1] | Potency [2] | outcome [4] | outcome [5] | outcome [6] | Potency [7] | Potency [9] | activation [11] -0.125% | outcome [13] | outcome [14] | Potency [15] | Potency [16] | Potency [17]
active: Potency [3] 6.7 nM

c1ccc2c(N3CCNCC3)cccc2c1
3.18%: viability change [12]
inactive: Potency [1] | Potency [2] | Potency [3] | outcome [4] | outcome [5] | outcome [6] | Potency [7] | Potency [8] | Potency [19] | Potency [10] | activation [11] 1.75% | Potency [12] | outcome [13] | outcome [14] | Potency [15] | Potency [16] | Potency [17]

CC12NC(Cc3ccccc31)c1ccccc12 (stereo not given)
6.2%: viability change [12]
inactive: Potency [1] | Potency [2] | Potency [3] | outcome [4] | outcome [5] | Potency [7] | Potency [8] | Potency [9] | Potency [18] | Potency [19] | Potency [12] | outcome [13] | outcome [14] | Potency [15] | Potency [16] | Potency [17]

NC(C(=O)O)c1cc(=O)[nH]o1 (stereo not given)
-7.19%: viability change [12]
inactive: Potency [1] | Potency [2] | Potency [3] | outcome [4] | outcome [5] | outcome [6] | Potency [7] | Potency [8] | Potency [9] | Potency [19] | Potency [10] | activation [11] 0.688% | Potency [12] | outcome [13] | outcome [14] | Potency [15] | Potency [16] | Potency [17]
